Screens as filed in PubChem BioAssay.
A selection: hits, their analogues and other compounds. The true share with any hit is near 19%.
HT1080NT lethal: kills 2HG-producing HT-1080-NT fibrosarcoma cells; HT-1080-NT fibrosarcoma viability, CellTiter-Glo ATP luminescence, 48 h; Potency, µM (top dose mostly 46.1 µM), inactives show top-dose activity, negative = less viability, most hits filed as cytotoxic; 360,000 tested, 1.6% active; AID 686970;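 further: NT is the 2HG producing partner of a matched IDH1 knockdown line; potency means the concentration at half of the fitted maximal effect; 0% = DMSO-treated cells and -100% = media-only wells without cells; nearly all actives have a fitted effect of over 55% in size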
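A 48-hour cytotoxicity screen used HT-1080-NT cells plated 2 hours before compound delivery. ATP-based CellTiter-Glo luminescence measured viability, normalized to DMSO and no-cell controls.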
DT40 TDP1 no CPT: qHTS for Inhibitors of human tyrosyl-DNA phosphodiesterase 1 (TDP1): qHTS in cells in absence of CPT; DT40 Tdp1-/- hTDP1 cells, no CPT, ATP luminescence, 48 h; Potency, µM (series often up to 46.2 µM), for inactives: at the top dose activity change, negative = growth inhibition, usual class: inhibitors; 420,000 tested, 15% active; AID 686978, 2013; further: potency means the concentration at half of the fitted maximal effect; nearly all actives have a fitted effect of over 55% in size
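No-CPT arm: Tdp1-/-;hTDP1 DT40 cells (400/well) plus compounds, incubated ≥48 hr at 37 °C. Readout CellTiter-Glo luminescence.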
HT1080 IDH1KD tx: HT-1080 IDH1 knockdown cell toxicity (counter line); HT-1080 IDH1 knockdown viability, ATP luminescence, 48 h; Potency, µM (titrated, usually from 46.1 µM), without a hit: at the highest dose activity, negative = toxicity, most hits filed as cytotoxic; 360,000 tested, 2% active; AID 686971;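 further: potency means the concentration at half of the fitted maximal effect; 0% = DMSO wells and -100% = cell-free medium wells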
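After a 2 h attachment period, IDH1KD HT-1080 cells took pin-transferred compound for 48 h at 37 °C; ATP-based luminescence after 10 min room-temperature reagent incubation reported viability.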
DT40 TDP1 CPT: growth inhibition of DT40 Tdp1-/-;hTDP1 cells with camptothecin (screen for TDP1 inhibitors). chicken DT40 Tdp1-/-;hTDP1 cells + 20 nM CPT, ATP luminescence, 48 h. Potency, µM (top dose mostly 46.2 µM), for the others: at the top dose activity change, negative = growth inhibition, hits mostly inhibitors. 420,000 tested, 12% active; further: potency means the concentration at half of the fitted maximal effect; nearly all actives have a fitted effect of over 55% in size
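Cell growth measured by CellTiter-Glo luminescence after a minimum 48 h, 37 C compound exposure with 20 nM CPT in Tdp1-knockout DT40 cells stably expressing hTDP1, seeded 400/well; qHTS titration format.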
IL-1B inflam inh: inhibitors of inflammasome signaling (IL-1 beta secretion); 360,000 tested, 4.7% active; AID 743279; activity change, % at 57.5 µM; THP-1 LPS/ATP IL-1B secretion, AlphaLISA, 16 h; stronger effect = lower value; in the data active means activity change below about -50%; inconclusive means mostly about -30% to -49%
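Secreted IL-1B measured by AlphaLISA bead assay after 16 h compound exposure of THP-1 cells; compounds (final up to 57.5 uM) added 1 h before LPS (250 ng/mL) and ATP (1.25 mM) stimulation; lower signal means less secretion.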
An asterisk follows results filed as active; [ ] = dose if it differs, or a comment. Unless noted, the call rests on the fitted dose curve; in most records, active means well fitted curve in the direction sought with a large enough effect; inconclusive means small, poorly fitted or top-dose-only effect, or another doubt; inactive means no such curve, though single readings can be large; an effect the other way counts as inactive or inconclusive. Unless noted, on the % scale 0 is the no-effect control and ±100 the full control effect.

What do the screens show for `O=C(C1CCCN(S(=O)(=O)c2ccc(Br)s2)C1)N1CCN(c2ccc(F)cc2)CC1` (configuration not stated)?
DT40 TDP1 no CPT: 11.6µM*; DT40 TDP1 CPT: 18.4µM*

What do the screens show for `Cc1ccc(N2C(=O)CC(C)CC2=O)cc1`?
HT1080NT lethal: 10.8%; DT40 TDP1 no CPT: 4.0%; HT1080 IDH1KD tx: 10.8%; DT40 TDP1 CPT: 5.1%; IL-1B inflam inh: 20.8

How did CN(C)Cc1c(C(=O)N/N=C/c2cccc(OCc3c(F)cccc3Cl)c2)nnn1-c1nonc1N do in these assays?
HT1080NT lethal: -0.9%; DT40 TDP1 no CPT: 7.31µM*; HT1080 IDH1KD tx: -0.6%; DT40 TDP1 CPT: 9.2µM*; IL-1B inflam inh: 0.0

Results for CC(=O)N1c2ccc(S(=O)(=O)N(C)CC(=O)NC(C)c3ccccc3)cc2CC1C (configuration not stated) ?
HT1080NT lethal: 19.5%; DT40 TDP1 no CPT: -6.3%; HT1080 IDH1KD tx: 10.2%; DT40 TDP1 CPT: inconclusive; IL-1B inflam inh: 9.1

How did O=[N+]([O-])c1ccc(N2CCOCC2)cn1 do in these assays?
HT1080NT lethal: inconclusive; DT40 TDP1 no CPT: -8.8%; HT1080 IDH1KD tx: 14.1%; DT40 TDP1 CPT: -13.9%; IL-1B inflam inh: -3.1

How did CN1CCC(N(C)C(=S)NC(=O)c2cc(-c3cccc(Br)c3)nc3ccccc23)CC1 do in these assays?
HT1080NT lethal: -4.4%; DT40 TDP1 no CPT: 18.4µM*; HT1080 IDH1KD tx: 4.2%; DT40 TDP1 CPT: inconclusive; IL-1B inflam inh: 25.1

Results for COC(=O)c1ccc2nc(-c3ccc(C)cc3)c(Cc3ccccc3OC)n2c1 ?
HT1080NT lethal: -0.8%; DT40 TDP1 no CPT: inconclusive; HT1080 IDH1KD tx: 16.0%; DT40 TDP1 CPT: inconclusive; IL-1B inflam inh: 47.5

Results for CC1=C(c2ccc(Cl)cc2)[N+](=O)C(C)(C)N1[O-] ?
HT1080NT lethal: -4.6%; DT40 TDP1 no CPT: inconclusive; HT1080 IDH1KD tx: 6.8%; DT40 TDP1 CPT: 16.4µM*; IL-1B inflam inh: -3.0

Results for c1nc(SSc2ncc3n[nH]nc3n2)nc2n[nH]nc12 ?
DT40 TDP1 no CPT: -21.0%; DT40 TDP1 CPT: 3.9%

Results for CCNC(=S)Nc1ccc(N(c2ccccc2)C(C)C)cc1 ?
HT1080NT lethal: inconclusive; DT40 TDP1 no CPT: 20.6µM*; HT1080 IDH1KD tx: inconclusive; DT40 TDP1 CPT: 25.9µM*; IL-1B inflam inh: -20.2

How did Cc1ccc(-c2ccc(C3C(C#N)=C(N)Oc4n[nH]c(C)c43)o2)cc1 (configuration not stated) do in these assays?
HT1080NT lethal: -20.5%; DT40 TDP1 no CPT: inconclusive; HT1080 IDH1KD tx: -14.5%; DT40 TDP1 CPT: inconclusive; IL-1B inflam inh: 2.3

Results for CCc1nc2c(OCc3ccccc3)cccn2c1N(C)C(=O)C(C)C ?
HT1080NT lethal: 12.5%; DT40 TDP1 no CPT: inconclusive; HT1080 IDH1KD tx: 13.9%; DT40 TDP1 CPT: inconclusive; IL-1B inflam inh: 213.4

What do the screens show for `CC1CCCCN1C(=O)CSc1nnc2c(n1)[nH]c1ccccc12` (configuration not stated)?
HT1080NT lethal: 10.6%; DT40 TDP1 no CPT: -30.0%; HT1080 IDH1KD tx: 6.5%; DT40 TDP1 CPT: -3.4%; IL-1B inflam inh: 7.2

How did COC(=O)C1=C(C(=O)OC)[C@]2([C@@H]3CCCCN[C@@H](Cc4ccccc4)C(=O)N3Cc3ccccc3)C=C[C@H]1O2 do in these assays?
HT1080NT lethal: 10.1%; DT40 TDP1 no CPT: 13µM*; HT1080 IDH1KD tx: 4.4%; DT40 TDP1 CPT: 14.6µM*; IL-1B inflam inh: -0.2

How did CCN1C(=O)C(Cc2nc3ccccc3c(=O)n2-c2ccccc2)c2cc(Br)ccc21 (configuration not stated) do in these assays?
DT40 TDP1 no CPT: 5.8µM*; DT40 TDP1 CPT: 5.8µM*

How did COc1cccc(C2c3c(-c4ccccc4O)n[nH]c3C(=O)N2CCc2ccc(OC)c(OC)c2)c1 (configuration not stated) do in these assays?
DT40 TDP1 no CPT: 18.4µM*; DT40 TDP1 CPT: 14.6µM*

What do the screens show for `CCOc1cc(/C=N/NC(=O)c2cccnc2)ccc1O`?
HT1080NT lethal: -0.8%; DT40 TDP1 no CPT: 13.5%; HT1080 IDH1KD tx: -0.1%; DT40 TDP1 CPT: -12.8%; IL-1B inflam inh: 25.6
